Source: PubChem BioAssay (NCI)
About 83,000 compounds went through this panel and 20% of them were active in at least one assay; those are over-represented in the sample as a whole.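 96-well plates, one dose, 48 hours. Percent growth reported; active if below 10.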 Activity calls are given as the source filed them.

Tests used:
Assay in all cases: NCI-60 one-dose screen, 48 h (100 = growth as untreated, 0 = no growth, -100 = all killed)
Details in all cases: 10 µM unless noted
[1] = tested on: NCI-H23 lung
[2] = tested on: NCI-H226 lung
[3] = tested on: NCI-H322M lung
[4] = tested on: HOP-62 NSCLC
[5] = tested on: NCI-H460 lung
[6] = tested on: HOP-92 NSCLC
[7] = tested on: NCI-H522 lung
[8] = tested on: A549/ATCC NSCLC
[9] = tested on: 786-0 renal
[10] = tested on: COLO 205 colon

Measured: growth

O=C1/C(=C/c2ccccc2)CN(CCC(=O)N2C/C(=C\c3ccccc3)C(=O)/C(=C/c3ccccc3)C2)C/C1=C\c1ccccc1
inactive: [1] 85.4% | [2] 84.7% | [3] 90.4% | [4] 118% | [5] 84.7% | [6] 63.1% | [7] 53.9% | [8] 88.2% | [9] 73% | [10] 82.4%

COc1ccccc1/C=C(/C(=O)c1ccccc1)c1ccccc1
inactive: [1] 95.4% | [2] 107% | [3] 115% | [4] 114% | [5] 93.6% | [6] 75.7% | [7] 106% | [8] 97.4% | [9] 103% | [10] 122%

O=C(CO[N+](=O)[O-])Nc1ccc(C(=O)/C=C/c2ccc3c(c2)OCO3)cc1
inactive: [1] 58.1% | [2] 107% | [3] 108% | [4] 112% | [5] 108% | [6] 77.3% | [7] 97.6% | [8] 88.9% | [9] 109% | [10] 113%

N#CC1=C(N)Oc2c(ccc3ccccc23)C1c1cccs1 (stereo not given)
inactive: [1] 18% | [2] 40.9% | [3] 39.1% | [4] 25.5% | [6] 35.5% | [8] 22.5% | [9] 31.9%
active: [5] 0.254% | [7] -0.254% | [10] -54.9%

COc1ccc(S(=O)(=O)NCCNc2nccc(-c3c(-c4cccc(N)c4)nc4sccn34)n2)cc1
inactive: [1] 103% | [2] 96.1% | [3] 111% | [4] 110% | [5] 99.6% | [6] 96.2% | [7] 91.2% | [8] 99.6% | [9] 99% | [10] 106%

COc1ccc(/C=C2\N=C3SC=C(N)N3C2=O)cc1
inactive: [1] 23.6% | [2] 51.6% | [3] 46.6% | [4] 40.2% | [5] 17.3% | [8] 32.8% | [9] 33.2% | [10] 12.5%
active: [6] -8.02% | [7] -54.5%

COc1ccc(C(=O)/C=C/c2cc3ccccc3[nH]c2=O)cc1
active: [5] 3.4% | [7] -31%
inactive: [1] 11.9% | [2] 64.5% | [3] 61.5% | [4] 29.7% | [6] 34.6% | [8] 42.3% | [9] 33.5% | [10] 66.9%

O=C(CN1CCN(c2cc3c(cc2F)c(=O)c(C(=O)O)cn3C2CC2)CC1)Nc1nc(-c2ccccc2)cs1
inactive: [1] 86.4% | [2] 77.3% | [3] 102% | [4] 81.1% | [5] 73.3% | [6] 70.8% | [7] 75.5% | [8] 65.2% | [9] 75.5% | [10] 93.3%

CC/C=C\C[C@H](O)C/C=C1/C(=O)C=C[C@@H]1C/C=C\CCCC(=O)NC
inactive: [3] 20.7% | [6] 48.4%
active: [1] -18.8% | [2] -41.1% | [4] -24.3% | [5] -49.9% | [7] -15.6% | [8] -36.7% | [9] -39.1% | [10] -25.2%

O=C1c2cc3c(cc2-c2c1c1cc(Cl)c(Cl)cc1c(=O)n2C[C@H](O)CO)OCO3
active: [1] -55.7% | [2] -62% | [3] -16% | [4] -54.3% | [5] -0.391% | [6] -31.9% | [7] -29% | [8] -47.3% | [9] -44.3% | [10] -39.4%

COc1cc2nc3cc([N+](=O)[O-])ccc3c(NCCCNCC(C)(C)O)c2cc1OC
active: [1] -47.4% | [2] -37.6% | [3] -24.8% | [4] -53.3% | [5] -48.5% | [6] -53.9% | [7] -56.7% | [8] -30.9% | [9] -61.6% | [10] -81.2%

CC(=O)C1=C(O)C=C2Oc3c(C(=O)/C=C/c4c(Cl)cccc4Cl)c(O)c(C)c(O)c3[C@]2(C)C1=O
active: [1] -37.9% | [2] -41.2% | [3] -25.9% | [4] -48.6% | [5] 0.581% | [6] -24.9% | [7] -30.4% | [8] -46.1% | [9] -39.3% | [10] -59.1%

CSc1nc2sc3c(c2c(=O)n1-c1ccc(C(C)C)cc1)CCC(=O)C3
active: [1] -1.79% | [5] 1.54% | [6] -18.2% | [7] -75.3% | [10] -67.7%
inactive: [2] 65.6% | [3] 31.6% | [4] 15.2% | [8] 67.9% | [9] 18.7%

O=[N+]([O-])c1cccc(-c2nc3sccn3c2-c2ccnc(NCCCNS(=O)(=O)c3ccc(F)cc3)n2)c1
inactive: [3] 26.8% | [4] 12.5% | [5] 10.5% | [6] 46.2% | [9] 44.2%
active: [1] -7.3% | [2] -3.92% | [7] 0.116% | [8] 9.67% | [10] 4.52%

CCCCCn1cnc2c(=S)nc[nH]c21
inactive: [1] 102% | [2] 110% | [3] 121% | [4] 110% | [5] 98.5% | [6] 101% | [7] 90% | [8] 118% | [9] 106% | [10] 105%

CCN(CC)CCCC(C)NCCCNc1cccc2cccnc12 (stereo not given)
inactive: [1] 92.8% | [2] 93.5% | [3] 79.1% | [4] 82.6% | [5] 101% | [6] 92.5% | [7] 103% | [8] 106% | [9] 109% | [10] 91.7%

CCCCCCNC(=O)Oc1ccc(/C(=C(\C)c2ccccc2)c2ccc(OCCN(CC)CC)cc2)cc1
inactive: [1] 69.6% | [2] 82.6% | [3] 90% | [4] 83.2% | [6] 39.1% | [7] 47.8% | [8] 49.9% | [9] 44.7%
active: [5] 7.03% | [10] -4.77%

c1c2c(cc3c1OCO3)Cc1cc3c(cc1Cc1cc4c(cc1C2)OCO4)OCO3
inactive: [1] 109% | [2] 105% | [3] 109% | [4] 109% | [5] 104% | [6] 96.7% | [7] 94.2% | [8] 91.6% | [9] 110% | [10] 114%

COc1ccc(-c2csc(NC(=O)CN3CCN(c4cc5c(cc4F)c(=O)c(C(=O)O)cn5C4CC4)CC3)n2)cc1
active: [1] 9.73% | [5] 3.8% | [6] -17.2% | [7] -9.19% | [8] 9.1%
inactive: [2] 16% | [3] 17.1% | [4] 15.4% | [9] 24.4% | [10] 12.6%

O=[N+]([O-])c1cccc(-c2nc3sccn3c2-c2ccnc(NCCNS(=O)(=O)c3ccc(C(F)(F)F)cc3)n2)c1
inactive: [1] 43.3% | [2] 40.3% | [3] 61.8% | [4] 73% | [5] 33.4% | [6] 44.7% | [7] 34.3% | [8] 31.9% | [9] 60.3% | [10] 37.2%

CC/C(Cc1ccccc1)=C(/c1ccc(O)cc1)c1ccc(OCCN2CCCC2)cc1
active: [1] 8.75% | [3] -18% | [4] -22.3% | [5] -90.5% | [6] -12.8% | [7] -54.3% | [8] -59.1% | [9] -83.6% | [10] -71.8%
inactive: [2] 71.2%

CCN(CC)CCC(=O)Nc1ccc(Cn2nnc3c2C(=O)c2nnn(Cc4ccc(NC(=O)CCN(CC)CC)cc4)c2C3=O)cc1
inactive: [9] 88.7%
active: [1] -24.6% | [2] -49.5% | [3] -75.3% | [4] -34.5% | [5] -29.7% | [6] -44.3% | [7] -73.5% | [8] -58.1% | [10] -86.7%

O=C(Nc1nc(-c2ccccc2)cc(-c2ccc(Cl)cc2)n1)c1ccncc1
inactive: [1] 90.2% | [2] 93.3% | [3] 95.6% | [4] 97.6% | [5] 98.7% | [6] 89.5% | [7] 86.8% | [8] 90.5% | [9] 92.8% | [10] 103%

CCCCCCCCCCCCS(=O)CC(C)O (stereo not given)
inactive: [1] 115% | [2] 110% | [3] 119% | [4] 96.1% | [5] 111% | [6] 90.2% | [7] 95.3% | [8] 93% | [9] 102% | [10] 110%

CCCCCCCCCC(=O)Oc1ccc(/C(=C(/C)Cc2cccc(OC)c2)c2ccc(OCCN(C)C)cc2)cc1
inactive: [1] 99.3% | [2] 114% | [3] 107% | [4] 111% | [5] 112% | [6] 113% | [7] 97% | [8] 108% | [9] 103% | [10] 118%

Oc1c(Cl)cc(Cl)cc1CNc1nccnn1
inactive: [1] 102% | [2] 92% | [3] 99.3% | [4] 103% | [5] 109% | [6] 101% | [7] 105% | [8] 102% | [9] 111% | [10] 100%
